GLP1R cytotox – cytotoxicity in counter-screen for GLP-1R inverse agonists | HEK293 cAMP-luciferase reporter cells, luminescence, 24 h | Potency, µM (doses to about 38.3 µM), for inactives: top-dose activity change, negative = inhibition, hits mostly inhibitors | 410,000 compounds, 0.13% hits | AID 624418;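 also: loss of luciferase light is scored as toxicity; potency is read from the fitted curve at half-maximal effect; % is scaled to controls: 0 for no effect and ±100 for the full control effect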
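To flag toxic compounds, the library was rerun on cells for 24 hr at 37 deg C and 5% CO2. Viability-linked luminescence was captured 12 min after adding luciferase detection reagent.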
KCNH2 3.1 inh – inhibitors of human KCNH2 3.1 potassium channel isoform; U2OS KCNH2 3.1, thallium flux FluxOr; active compounds read low; activity change, % (tested at about 1.8 µM); 340,000 compounds, 0.95% hits; AID 720553;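 active = maximum activity change below -70%; inconclusive = maximum activity change from -70% to -50%; inactive = maximum activity change above -50%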;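 also: thallium influx rate constant from kinetic fluorescence after stimulation buffer; % is scaled to controls: 0 for no effect and ±100 for the full control effect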
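Thallium flux via FluxOr fluorescence (Red40 quencher, 45 min loading) in U2OS cells virally expressing the KCNH2 3.1 isoform (1.77 x 10^8 /mL virus, overnight at 37 C). Rate constants from 2-min kinetic reads post-stimulation, normalised to positive and negative controls.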
hERG WT inh – blocks the wildtype human KCNH2 potassium channel | Q12809 | U2OS, BacMam KCNH2, thallium flux FluxOr; active compounds read low | activity change, % at 1.84 µM | 340,000 compounds, 0.37% hits | AID 720551;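 active = maximum activity change below -70%; inconclusive = maximum activity change between -70% and -50%; inactive = maximum activity change above -50%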; also: % is scaled to controls: 0 for no effect and ±100 for the full control effect
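U2OS cells were transduced with wild-type KCNH2 virus (2.03 x 10^8 / mL) for 4 h at room temperature, then cultured overnight at 37 C. Thallium flux was read with FluxOr dye. Rate constants were normalized to DMSO controls.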
GLS inh – blocks human kidney-isoform glutaminase activity. Potency, µM (highest dose often 45.5 µM), for inactives: top-dose activity change, negative = inhibition, usual class: inhibitors. 410,000 compounds, 0.21% hits. GLS enzymatic activity, qHTS titration. O94925; also: potency is read from the fitted curve at half-maximal effect; % is scaled to controls: 0 for no effect and ±100 for the full control effect
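Two-point fluorescence kinetic (t0, 30 min RT) for hKGA; glutamate detected via glutamate oxidase–HRP–Amplex Red. Substrate: 1 mM L-glutamine solution; buffer 45 mM KH2PO4, pH 8.2.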
GLP-1R agonist – agonists of human GLP-1 receptor; P43220; HEK293 GLP-1R CRE-luciferase, luminescence, 4-6 h; cells express a hypersensitive GLP-1R form; Potency, µM (highest dose often 45.6 µM), for inactives: at the highest dose activation, hits mostly activators; 380,000 compounds, 0.007% hits; AID 624172; also: potency is read from the fitted curve at half-maximal effect; % of control where 0% means no effect
Target sequence (P43220 whole entry, looked up): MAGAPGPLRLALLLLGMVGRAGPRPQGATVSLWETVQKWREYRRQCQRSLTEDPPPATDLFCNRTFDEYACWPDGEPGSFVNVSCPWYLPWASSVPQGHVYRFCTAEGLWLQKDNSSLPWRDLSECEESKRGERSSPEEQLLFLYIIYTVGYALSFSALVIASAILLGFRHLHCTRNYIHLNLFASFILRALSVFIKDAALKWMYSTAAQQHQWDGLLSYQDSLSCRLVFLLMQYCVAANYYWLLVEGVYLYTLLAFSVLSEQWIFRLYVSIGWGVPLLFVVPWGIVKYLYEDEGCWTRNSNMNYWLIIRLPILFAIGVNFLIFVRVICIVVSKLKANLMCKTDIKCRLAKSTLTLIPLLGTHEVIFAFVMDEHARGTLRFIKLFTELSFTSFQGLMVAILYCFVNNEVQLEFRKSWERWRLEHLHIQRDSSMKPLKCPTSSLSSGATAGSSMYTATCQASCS
GLP-1R inv ag – GLP-1 receptor (human) inverse agonism; 410,000 compounds, 1.6% hits; P43220; Potency, µM (doses to about 38.3 µM), inactives show at the highest dose activity change, negative = inhibition, hits mostly inhibitors; HEK293 GLP-1R CRE-luciferase, luminescence, 24 h; GLP-1R form is constitutively active; also: potency is read from the fitted curve at half-maximal effect; % is scaled to controls: 0 for no effect and ±100 for the full control effect; nearly all actives have a fitted effect of over 55% in size
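Inverse agonism was detected as reduced cAMP-driven luciferase luminescence after 24 h compound treatment. The cells were HEK293 clones expressing constitutively active human GLP-1R with the reporter. Reporter-only and GPR119 cell lines served as counterscreen controls.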
An asterisk follows results filed as active; i = inactive; ? = inconclusive; · = not tested or not shown. A selection: hits, their analogues and other compounds. The true share with any hit is near 2.8%. Unless noted, calls follow the shape of the dose curve; as a rule, active = well fitted curve in the direction sought with a large enough effect; inconclusive = small, poorly fitted or top-dose-only effect, or another doubt; inactive = no such curve, though single readings can be large; an effect the other way counts as inactive or inconclusive.

SMILES | GLP1R cytotox | KCNH2 3.1 inh | hERG WT inh | GLS inh | GLP-1R agonist | GLP-1R inv ag
Cc1ccnc2c1ccc1cccnc12 | 1.6µM* | -3 | 5 | -1% | 4% | ?
COc1ccc(CN(CCc2ccccc2)Cc2ccccc2)cc1OC | 9% | -82* | -23 | -2% | -9% | ?
O=C(Nc1ccn(Cc2ccccc2)n1)c1ccc2c(c1)OCO2 | -20% | -81* | -6 | -1% | 12% | -15%
C[C@@]12CCC=C[C@H]1[C@H](c1ccc(/C=C/c3ccccc3)cc1F)N(Cc1ccccc1)C2=O | 21% | -7 | -1 | 2% | 3% | 7.9µM*
Fc1ccc(OCCCCCN2CCCC2)cc1 | 5% | -98* | 9 | -24% | -3% | -17%
COc1ccc(Nc2nc(NCc3ccco3)nc(N/N=C/c3ccc(O)cc3)n2)cc1 | ? | -90* | -30 | 2% | -5% | -7%
CC(C(=O)Nc1ccccc1-c1ccccc1)N1CCCCC1 (configuration not stated) | 4% | -1 | -2 | 6% | 0% | 10µM*
O=C(COC(=O)c1ccc(Cl)c(S(=O)(=O)N2CCCCC2)c1)NCCc1ccccc1 | 5% | -4 | 15 | 6% | 6% | -11%
COc1ccc(N2Cc3ccccc3/C2=N\C(=O)Nc2ccccc2)cc1 | -7% | -2 | 2 | 5% | 8% | 6%
CCCNC(=O)c1ccc(N2CCC3(CC2)CC(c2ccccc2)=NO3)c(NC(=O)Cc2ccc(F)cc2)c1 | -14% | -77* | ? | 1% | -1% | -26%
CCCCC/C=C/C/C=C/CCCCCCCC(=O)NC(C)c1ccccc1 (configuration not stated) | · | · | · | 2% | 6% | ·
CC1(C(=O)NCc2ccccc2)Cc2c(-c3ccc(C(N)=O)cc3)ccnc2O1 (configuration not stated) | ? | · | · | 5% | 20% | 6.3µM*
CCOC(=O)c1ccc(NC(=O)CN(Cc2ccc(C)cc2)S(=O)(=O)c2ccc(C)cc2)cc1 | 2% | · | · | 1% | · | -6%
CCN(Cc1ccccc1)C(=O)C1CCN(c2ncnc3c2nc2n3CCCCC2)CC1 | -10% | 1 | 2 | 3% | 13% | -11%
Cc1csc(N/N=C/c2ccccc2F)n1 | -14% | 0 | 3 | -1% | 15% | 12%
COc1cc(-c2nc(-c3ccc4c(c3)-c3ccccc3S4(=O)=O)c(-c3ccccc3)[nH]2)cc(OC)c1OC | 142% | -1 | 2 | 0% | -2% | 1.6µM*
CCN1CCN(c2ncc3c(n2)CCN(Cc2ccc(Br)s2)C3)CC1 | -18% | · | · | 5% | · | 3.2µM*
Cc1cc(C)cc(N(CC(=O)NCc2ccco2)C(=O)CCC(=O)Nc2nccs2)c1 | -4% | -72* | 6 | 0% | 6% | -8%
COC(=O)c1ccc(OCC(O)CN2CCN(C(=O)c3ccco3)CC2)cc1 (configuration not stated) | -2% | 25 | 1 | 0% | -7% | 1%
Cc1cc(C)c(OCCN(C)C)c(Cl)c1 | -4% | -14 | -25 | -12% | -2% | -19%
COCCNC(=S)N/N=C(\C)c1ccc(OC)cc1 | ? | -13 | 18 | 18% | 15% | ?
CCS(=O)(=O)N1CC(=O)N(c2cccc(C)c2C)C(C)(C(=O)NC2CCCCC2)C1 (configuration not stated) | -4% | · | · | -5% | · | 15%
Clc1ccc(C(c2cccs2)N2CCNCC2)cc1 (configuration not stated) | -12% | 3 | 10 | 1% | 13% | 4.5µM*
O=c1c2ccccc2[nH]c(=S)n1CCCN1CCC(Cc2ccccc2)CC1 | ? | -76* | -14 | 2% | 4% | ?

Screens deposited in PubChem by National Center for Advancing Translational Sciences (NCATS).
